Source: publication PMC7862700, “An all-to-all approach to the identification of sequence-specific readers for epigenetic DNA modifications on cytosine”

How the values were obtained:
Test in all cases: DAPPL (digital affinity profiling via proximity ligation, sequencing); 10 mM Tris-HCl pH 7.5, 50 mM NaCl, 1 mM DTT, 4% glycerol, room temperature, 30 min; GST-TFs on glutathione beads, 16-mer random dsDNA library, 0.1% formaldehyde crosslink after washing; high values mean tight binding
Conditions in all cases: protein: recombinant; tags: N-terminal GST; dsDNA, one strand shown
ERF = biological target: T1, ERF (Homo sapiens, UniProt P50548 1-548)
T1 sequence: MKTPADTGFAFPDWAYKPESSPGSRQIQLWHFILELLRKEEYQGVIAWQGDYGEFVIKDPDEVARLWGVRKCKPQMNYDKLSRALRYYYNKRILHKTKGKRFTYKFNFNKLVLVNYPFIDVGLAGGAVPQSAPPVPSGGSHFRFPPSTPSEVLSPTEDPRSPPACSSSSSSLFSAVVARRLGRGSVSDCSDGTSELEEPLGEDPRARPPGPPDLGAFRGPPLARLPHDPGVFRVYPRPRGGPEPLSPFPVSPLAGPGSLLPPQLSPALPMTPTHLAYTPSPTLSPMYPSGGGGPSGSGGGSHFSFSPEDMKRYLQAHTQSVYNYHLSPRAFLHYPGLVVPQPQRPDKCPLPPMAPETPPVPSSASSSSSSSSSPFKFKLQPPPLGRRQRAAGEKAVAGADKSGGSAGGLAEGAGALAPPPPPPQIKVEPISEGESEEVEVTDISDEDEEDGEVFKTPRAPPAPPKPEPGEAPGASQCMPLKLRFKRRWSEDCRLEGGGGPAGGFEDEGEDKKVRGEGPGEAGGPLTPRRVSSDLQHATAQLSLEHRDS
Outline: (§1)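 Pools were built from human transcription factors expressed in yeast as GST fusions, captured on glutathione beads and DNA-barcoded, along with a tag-only sample. Incubation with 200 nmole of a 16-mer random double-stranded DNA library lasted 30 min at room temperature in Tris/NaCl/DTT/glycerol buffer, and was followed by washing, 0.1% formaldehyde crosslinking, proximity ligation, PCR amplification and Illumina NextSeq500 sequencing. Binding signal is the quotient of each hexamer's read frequency for a factor and its frequency for the tag-only sample.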

ETV3L = biological target: T2, ETV3L (Homo sapiens, UniProt Q6ZN32 1-361)
T2 sequence: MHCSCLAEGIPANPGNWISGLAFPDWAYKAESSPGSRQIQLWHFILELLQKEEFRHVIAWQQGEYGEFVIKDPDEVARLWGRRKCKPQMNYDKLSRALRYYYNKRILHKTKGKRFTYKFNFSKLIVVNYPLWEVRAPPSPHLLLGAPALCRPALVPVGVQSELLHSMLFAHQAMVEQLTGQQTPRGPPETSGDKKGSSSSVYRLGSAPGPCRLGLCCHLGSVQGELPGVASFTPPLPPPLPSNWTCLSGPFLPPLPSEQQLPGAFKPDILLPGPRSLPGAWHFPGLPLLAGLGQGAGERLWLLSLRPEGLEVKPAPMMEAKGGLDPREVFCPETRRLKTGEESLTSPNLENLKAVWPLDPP
Outline: as §1

ETS2 = biological target: T3, ETS2 (Homo sapiens, UniProt P15036 1-469)
T3 sequence: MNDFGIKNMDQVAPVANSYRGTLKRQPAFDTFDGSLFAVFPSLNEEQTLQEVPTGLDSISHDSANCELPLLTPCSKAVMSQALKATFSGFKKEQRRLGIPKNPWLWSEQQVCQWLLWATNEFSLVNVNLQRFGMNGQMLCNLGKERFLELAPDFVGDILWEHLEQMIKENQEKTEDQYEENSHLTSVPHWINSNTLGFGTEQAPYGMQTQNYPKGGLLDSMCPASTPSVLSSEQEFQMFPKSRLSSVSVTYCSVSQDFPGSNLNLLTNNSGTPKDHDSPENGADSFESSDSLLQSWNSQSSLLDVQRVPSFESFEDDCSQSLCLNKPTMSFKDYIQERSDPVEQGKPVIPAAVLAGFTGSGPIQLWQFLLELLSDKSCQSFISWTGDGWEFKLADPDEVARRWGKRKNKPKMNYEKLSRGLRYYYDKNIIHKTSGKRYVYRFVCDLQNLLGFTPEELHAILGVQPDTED
Outline: as §1

SPDEF = biological target: T4, SPDEF (Homo sapiens, UniProt O95238 1-335)
T4 sequence: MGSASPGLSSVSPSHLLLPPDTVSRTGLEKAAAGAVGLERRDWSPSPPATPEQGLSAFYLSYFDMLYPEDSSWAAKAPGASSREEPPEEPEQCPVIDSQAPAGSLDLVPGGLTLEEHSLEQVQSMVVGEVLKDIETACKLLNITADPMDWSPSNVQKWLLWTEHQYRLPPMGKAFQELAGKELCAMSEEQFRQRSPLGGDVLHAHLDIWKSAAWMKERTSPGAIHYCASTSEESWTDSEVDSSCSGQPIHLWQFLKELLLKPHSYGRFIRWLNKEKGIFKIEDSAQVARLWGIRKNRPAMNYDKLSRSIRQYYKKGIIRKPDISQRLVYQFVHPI
Outline: as §1

ETV7 = biological target: T5, ETV7 (Homo sapiens, UniProt Q9Y603 1-341)
T5 sequence: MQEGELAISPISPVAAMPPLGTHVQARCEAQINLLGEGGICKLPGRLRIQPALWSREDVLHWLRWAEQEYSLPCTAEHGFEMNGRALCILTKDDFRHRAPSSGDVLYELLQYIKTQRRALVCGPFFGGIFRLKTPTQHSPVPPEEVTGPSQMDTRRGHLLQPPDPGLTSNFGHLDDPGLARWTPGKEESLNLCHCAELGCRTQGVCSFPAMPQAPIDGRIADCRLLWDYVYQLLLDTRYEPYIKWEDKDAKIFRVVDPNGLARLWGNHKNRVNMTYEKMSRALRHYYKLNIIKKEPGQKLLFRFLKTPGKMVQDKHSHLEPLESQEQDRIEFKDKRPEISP
Outline: as §1

ELF5 = biological target: T6, ELF5 (Homo sapiens, UniProt Q9UKW6-2 1-255)
T6 sequence: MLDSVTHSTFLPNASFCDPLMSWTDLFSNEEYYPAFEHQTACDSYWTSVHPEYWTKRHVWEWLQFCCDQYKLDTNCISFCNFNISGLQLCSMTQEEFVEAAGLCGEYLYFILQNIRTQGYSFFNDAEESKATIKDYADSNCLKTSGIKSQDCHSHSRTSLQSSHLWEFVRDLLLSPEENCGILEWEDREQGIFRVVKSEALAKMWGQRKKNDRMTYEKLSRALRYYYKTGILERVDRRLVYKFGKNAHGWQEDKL
Outline: as §1

ETV3 = biological target: T7, ETV3 (Homo sapiens, UniProt P41162-2 1-143)
T7 sequence: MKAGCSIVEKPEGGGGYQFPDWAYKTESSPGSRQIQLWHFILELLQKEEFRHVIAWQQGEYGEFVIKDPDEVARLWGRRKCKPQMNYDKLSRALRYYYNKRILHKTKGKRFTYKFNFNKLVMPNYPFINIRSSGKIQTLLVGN
Outline: as §1

ETV6 = ETV6 (Homo sapiens, UniProt P41212 1-452)
Outline: as §1

ETV6, sequence (P41212 whole entry): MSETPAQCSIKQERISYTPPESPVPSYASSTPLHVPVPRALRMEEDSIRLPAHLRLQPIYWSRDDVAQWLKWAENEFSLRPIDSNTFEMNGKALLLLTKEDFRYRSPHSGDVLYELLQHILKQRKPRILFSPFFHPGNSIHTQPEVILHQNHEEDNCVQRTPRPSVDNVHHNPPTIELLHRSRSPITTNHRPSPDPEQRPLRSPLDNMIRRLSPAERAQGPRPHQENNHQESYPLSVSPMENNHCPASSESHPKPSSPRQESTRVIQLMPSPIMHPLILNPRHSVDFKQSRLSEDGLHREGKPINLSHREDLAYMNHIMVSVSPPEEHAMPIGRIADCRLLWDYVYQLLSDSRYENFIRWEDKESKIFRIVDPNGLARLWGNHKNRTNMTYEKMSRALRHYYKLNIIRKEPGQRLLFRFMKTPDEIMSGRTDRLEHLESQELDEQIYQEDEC

Row | Sequence | binding signal (ERF) | binding signal (ETV3L) | binding signal (ETS2) | binding signal (SPDEF) | binding signal (ETV7) | binding signal (ELF5) | binding signal (ETV3) | binding signal (ETV6)
1 | ACCGTC | 1.25 fold enrichment (6-mer frequency, TF over GST control) | 1.23 fold enrichment (6-mer frequency, TF over GST control) | 1.28 fold enrichment (6-mer frequency, TF over GST control) | 1.35 fold enrichment (6-mer frequency, TF over GST control) | 1.09 fold enrichment (6-mer frequency, TF over GST control) | 1.08 fold enrichment (6-mer frequency, TF over GST control) | 1.2 fold enrichment (6-mer frequency, TF over GST control) | 1.21 fold enrichment (6-mer frequency, TF over GST control)
2 | TGTAGC | 1.32 fold enrichment (6-mer frequency, TF over GST control) | 1.13 fold enrichment (6-mer frequency, TF over GST control) | 1.12 fold enrichment (6-mer frequency, TF over GST control) | 1.2 fold enrichment (6-mer frequency, TF over GST control) | 1.12 fold enrichment (6-mer frequency, TF over GST control) | 1.14 fold enrichment (6-mer frequency, TF over GST control) | 1.22 fold enrichment (6-mer frequency, TF over GST control) | 1.12 fold enrichment (6-mer frequency, TF over GST control)
3 | TATCTG | 1.2 fold enrichment (6-mer frequency, TF over GST control) | 1.41 fold enrichment (6-mer frequency, TF over GST control) | 1.11 fold enrichment (6-mer frequency, TF over GST control) | 1.13 fold enrichment (6-mer frequency, TF over GST control) | 1.2 fold enrichment (6-mer frequency, TF over GST control) | 1.14 fold enrichment (6-mer frequency, TF over GST control) | 1.21 fold enrichment (6-mer frequency, TF over GST control) | 1.17 fold enrichment (6-mer frequency, TF over GST control)
4 | TAGGAA | 1.17 fold enrichment (6-mer frequency, TF over GST control) | 1.15 fold enrichment (6-mer frequency, TF over GST control) | 1.19 fold enrichment (6-mer frequency, TF over GST control) | 1.11 fold enrichment (6-mer frequency, TF over GST control) | 1.04 fold enrichment (6-mer frequency, TF over GST control) | 1.29 fold enrichment (6-mer frequency, TF over GST control) | 1.22 fold enrichment (6-mer frequency, TF over GST control) | 1.37 fold enrichment (6-mer frequency, TF over GST control)
5 | ACTGTT | 1.19 fold enrichment (6-mer frequency, TF over GST control) | 1.09 fold enrichment (6-mer frequency, TF over GST control) | 1.13 fold enrichment (6-mer frequency, TF over GST control) | 1.04 fold enrichment (6-mer frequency, TF over GST control) | 1.01 fold enrichment (6-mer frequency, TF over GST control) | 1.22 fold enrichment (6-mer frequency, TF over GST control) | 1.2 fold enrichment (6-mer frequency, TF over GST control) | 1.2 fold enrichment (6-mer frequency, TF over GST control)
6 | TATATG | 1.48 fold enrichment (6-mer frequency, TF over GST control) | 1.35 fold enrichment (6-mer frequency, TF over GST control) | 1.38 fold enrichment (6-mer frequency, TF over GST control) | 1.29 fold enrichment (6-mer frequency, TF over GST control) | 1.29 fold enrichment (6-mer frequency, TF over GST control) | 1.39 fold enrichment (6-mer frequency, TF over GST control) | 1.41 fold enrichment (6-mer frequency, TF over GST control) | 1.34 fold enrichment (6-mer frequency, TF over GST control)
7 | AAAATT | 1.48 fold enrichment (6-mer frequency, TF over GST control) | 1.49 fold enrichment (6-mer frequency, TF over GST control) | 1.4 fold enrichment (6-mer frequency, TF over GST control) | 1.26 fold enrichment (6-mer frequency, TF over GST control) | 1.5 fold enrichment (6-mer frequency, TF over GST control) | 1.29 fold enrichment (6-mer frequency, TF over GST control) | 1.31 fold enrichment (6-mer frequency, TF over GST control) | 1.33 fold enrichment (6-mer frequency, TF over GST control)
8 | TCTTCA | 1.29 fold enrichment (6-mer frequency, TF over GST control) | 1.37 fold enrichment (6-mer frequency, TF over GST control) | 1.11 fold enrichment (6-mer frequency, TF over GST control) | 1.25 fold enrichment (6-mer frequency, TF over GST control) | 1.13 fold enrichment (6-mer frequency, TF over GST control) | 1.16 fold enrichment (6-mer frequency, TF over GST control) | 1.16 fold enrichment (6-mer frequency, TF over GST control) | 1.25 fold enrichment (6-mer frequency, TF over GST control)
9 | TGCCTG | 1.46 fold enrichment (6-mer frequency, TF over GST control) | 1.28 fold enrichment (6-mer frequency, TF over GST control) | 1.28 fold enrichment (6-mer frequency, TF over GST control) | 1.36 fold enrichment (6-mer frequency, TF over GST control) | 1.17 fold enrichment (6-mer frequency, TF over GST control) | 1.27 fold enrichment (6-mer frequency, TF over GST control) | 1.31 fold enrichment (6-mer frequency, TF over GST control) | 1.18 fold enrichment (6-mer frequency, TF over GST control)
